Experimental findings from the OligoGym collection are described below.
Also: reference of the scale not given here.

The first assay deals with ZNF512B. Put plainly: pooled miR-30 sensor sort-seq; sequence = guide strand. The following applies: shRNA.
TTTTTCTTCCCTTCTGTCTTGT had a sensor-assay potency score (higher = more potent) of 0.00205.
Sequence TTGCTGACCACAATGGGCCTGC came in with a sensor-assay potency score (higher = more potent) of 0.0376.
Consider TTCGGAACCAGTTCTCTGCGTG, for which the sensor-assay potency score (higher = more potent) is -0.0926.
In turn, TTGGACTTGAACTGCTTCCGGC displayed a sensor-assay potency score (higher = more potent) of -0.182.
Take TTTGGACTTGAACTGCTTCCGG: the sensor-assay potency score (higher = more potent) was 0.34.
Still for that read-out and setting: in the case of TTGAAGGGCATCAAGCTTCTGC it was 0.255.
TTGCTGACTCCCACCTTCCGGC registered a sensor-assay potency score (higher = more potent) of -0.809.
In turn, TTCGTAACTGTCACAAGCTTTG displayed a sensor-assay potency score (higher = more potent) of -1.03.
Same read-out and setting: in the case of TAGTGTGGTAGTTGAGGCCGGC it was -0.21.
Same read-out and setting: under TGAGTTTGGACACTTCACCCTC stands -0.0834; under TTTCGTAACTGTCACAAGCTTT, -0.797.

A further assay deals with ZNF517. The description is as above. The following applies: shRNA.
Consider TGCTCGTTGAGGGTGAACCTGC, for which the sensor-assay potency score (higher = more potent) is -1.07.
On to TCGTTCAGCGTGTAGCTCCTGC, for which the sensor-assay potency score (higher = more potent) was -0.267.
In turn, TTGTATCTGAACGCCTTGCCGC returned a sensor-assay potency score (higher = more potent) of -1.19.
Consider TTCTCTGCAGAGGAGACTCCAT, for which the sensor-assay potency score (higher = more potent) was -1.52.
Same read-out and setting: in the case of TTTGGCAACAAGAAAGCCTAGT it was 0.561.
Consider TTCAGCGTGTAGCTCCTGCGGA, for which the sensor-assay potency score (higher = more potent) was -0.596.
The sequence TCCTTGTGAAGTACACAGCCAC came in with a sensor-assay potency score (higher = more potent) of -1.39.
On to TCGTTGAGGGTGAACCTGCGGC, for which the sensor-assay potency score (higher = more potent) is -0.629.
The sequence TTGAGGGTGAACCTGCGGCAGA registered a sensor-assay potency score (higher = more potent) of -1.5.
The sequence TCTTCCTGCAGAACCCTTGGGG showed a sensor-assay potency score (higher = more potent) of -0.177.
Regarding TTGTGAAGTACACAGCCACATC, the sensor-assay potency score (higher = more potent) is -1.38.
The same measure, in the same setting: in the case of TTCTGGTGCTGCAGCAGCCGGG it was -1.68.
